In PubChem BioAssay one finds composite z-score and z-score data, which are given here for five compounds.

Active and inactive are the calls of the source.

The nature of assay [1]: binders of probe aFSTL3 on microarray, primary screen, stem cell growth factor project, biochemical, small-molecule microarray, fluorescence 635/667 (AID 1064).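 Also: measures binding of the biotinylated anti-FSTL3 antibody to printed compounds.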 To be noted: higher = more signal.
Assay [2] can be described thus: binders from COS7 lysate, DM2A8 probe, primary screen, torsin A project, cell lysate, small-molecule microarray, fluorescence 635/667 (AID 1065). To be noted: higher = more signal, COS7 lysate expressing mutant human TOR1A.
Assay [3] can be described thus: binders of probe aFGF2 on microarray, primary screen, stem cell growth factor project, biochemical, small-molecule microarray, fluorescence 635/667 (AID 1067).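 Also: measures binding of biotinylated aFGF2 protein to printed compounds on slides; z-score merges feature fluorescence and signal-to-noise across triplicate slides.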 To be noted: higher = more signal.
Assay [4] in a line: binders of probe aFGF10 on microarray, primary screen, stem cell growth factor project, biochemical, small-molecule microarray, fluorescence 635/667 (AID 1071).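 Also: score merges 667 nm spot intensity and signal to noise from triplicate slides.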 As to conditions: higher = more signal.
The target in assay [5] is Neurogenic locus notch homolog protein 2 (Homo sapiens) (UniProt Q04721). Nature of the assay: Notch2 binders on small-molecule microarrays, primary screen, biochemical, small-molecule microarray, 635 nm fluorescence, stem cell growth factors (AID 1073). To be noted: Notch2 binding, higher = more signal.
Sequence of Neurogenic locus notch homolog protein 2 (Homo sapiens) (Q04721 whole entry, looked up, canonical isoform): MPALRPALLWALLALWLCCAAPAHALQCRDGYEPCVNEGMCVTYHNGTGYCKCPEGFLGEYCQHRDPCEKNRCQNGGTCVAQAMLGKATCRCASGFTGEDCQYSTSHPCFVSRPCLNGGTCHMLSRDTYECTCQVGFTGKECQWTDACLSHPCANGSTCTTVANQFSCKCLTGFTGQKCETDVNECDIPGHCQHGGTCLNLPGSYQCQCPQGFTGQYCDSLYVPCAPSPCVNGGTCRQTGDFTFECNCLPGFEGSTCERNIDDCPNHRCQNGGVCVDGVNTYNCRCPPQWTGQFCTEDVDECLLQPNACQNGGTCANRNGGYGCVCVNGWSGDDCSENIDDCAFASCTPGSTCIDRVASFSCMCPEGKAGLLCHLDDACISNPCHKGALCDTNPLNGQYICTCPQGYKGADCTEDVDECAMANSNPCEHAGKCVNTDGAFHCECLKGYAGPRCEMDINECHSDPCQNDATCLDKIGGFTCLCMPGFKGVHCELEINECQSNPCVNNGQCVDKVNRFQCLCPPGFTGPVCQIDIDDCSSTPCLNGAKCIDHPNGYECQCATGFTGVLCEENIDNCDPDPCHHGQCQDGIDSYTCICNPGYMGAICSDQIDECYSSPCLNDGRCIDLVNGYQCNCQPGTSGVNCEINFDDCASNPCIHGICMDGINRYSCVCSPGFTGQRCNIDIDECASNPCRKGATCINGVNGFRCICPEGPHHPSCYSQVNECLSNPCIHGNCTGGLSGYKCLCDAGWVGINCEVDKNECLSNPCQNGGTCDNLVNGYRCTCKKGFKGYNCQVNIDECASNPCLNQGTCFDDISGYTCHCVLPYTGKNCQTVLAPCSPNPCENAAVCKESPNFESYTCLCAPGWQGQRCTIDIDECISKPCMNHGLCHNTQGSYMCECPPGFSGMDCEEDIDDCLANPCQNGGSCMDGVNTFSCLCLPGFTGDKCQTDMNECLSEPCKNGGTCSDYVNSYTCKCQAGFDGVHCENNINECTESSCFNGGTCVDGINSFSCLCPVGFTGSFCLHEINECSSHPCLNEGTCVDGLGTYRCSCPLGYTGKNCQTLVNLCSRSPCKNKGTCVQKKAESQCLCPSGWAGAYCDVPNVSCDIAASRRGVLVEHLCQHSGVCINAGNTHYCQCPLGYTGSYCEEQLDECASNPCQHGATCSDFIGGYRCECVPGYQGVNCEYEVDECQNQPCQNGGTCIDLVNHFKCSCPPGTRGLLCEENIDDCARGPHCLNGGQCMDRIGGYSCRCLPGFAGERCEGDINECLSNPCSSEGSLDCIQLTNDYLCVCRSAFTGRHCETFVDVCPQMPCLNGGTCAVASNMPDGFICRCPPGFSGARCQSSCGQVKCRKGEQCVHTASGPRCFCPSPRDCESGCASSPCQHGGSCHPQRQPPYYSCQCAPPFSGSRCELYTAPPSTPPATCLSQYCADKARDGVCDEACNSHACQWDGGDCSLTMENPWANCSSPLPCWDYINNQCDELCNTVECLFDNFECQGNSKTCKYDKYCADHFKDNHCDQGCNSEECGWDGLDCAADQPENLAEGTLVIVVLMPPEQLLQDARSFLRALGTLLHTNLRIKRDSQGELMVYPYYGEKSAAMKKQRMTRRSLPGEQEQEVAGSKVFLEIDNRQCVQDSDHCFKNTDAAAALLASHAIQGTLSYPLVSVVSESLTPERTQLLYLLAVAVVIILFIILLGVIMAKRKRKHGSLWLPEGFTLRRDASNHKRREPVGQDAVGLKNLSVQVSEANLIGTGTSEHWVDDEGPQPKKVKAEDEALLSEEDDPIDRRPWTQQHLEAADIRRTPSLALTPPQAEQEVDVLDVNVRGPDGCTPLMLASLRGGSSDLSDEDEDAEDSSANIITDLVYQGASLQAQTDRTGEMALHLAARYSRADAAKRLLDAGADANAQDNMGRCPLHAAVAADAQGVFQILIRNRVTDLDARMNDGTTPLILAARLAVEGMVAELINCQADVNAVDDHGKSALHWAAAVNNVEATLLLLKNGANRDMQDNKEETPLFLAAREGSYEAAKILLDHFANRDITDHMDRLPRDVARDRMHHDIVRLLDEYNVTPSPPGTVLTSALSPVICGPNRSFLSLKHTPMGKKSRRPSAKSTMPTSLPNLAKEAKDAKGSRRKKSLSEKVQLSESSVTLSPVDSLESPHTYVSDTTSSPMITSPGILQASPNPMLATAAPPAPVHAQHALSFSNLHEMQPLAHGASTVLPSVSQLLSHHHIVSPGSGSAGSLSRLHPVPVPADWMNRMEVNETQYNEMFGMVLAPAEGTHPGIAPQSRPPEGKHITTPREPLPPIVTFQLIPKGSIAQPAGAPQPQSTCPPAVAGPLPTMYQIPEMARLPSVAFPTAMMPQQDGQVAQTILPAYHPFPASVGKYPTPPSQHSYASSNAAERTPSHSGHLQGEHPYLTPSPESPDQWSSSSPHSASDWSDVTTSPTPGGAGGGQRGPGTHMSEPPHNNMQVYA
For assay [6], the target named is Pro-neuregulin-1, membrane-bound isoform (Homo sapiens) (UniProt Q02297). Briefly: NRG1 binders on small-molecule microarrays, primary screen, psychiatric disease protein project, biochemical, small-molecule microarray, fluorescence 635/667 (AID 1075).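 Also: score combines 667 nm spot fluorescence with signal to noise.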 To be noted: NRG1 binding, 635 nm fluorescence, higher = more signal.
Sequence of Pro-neuregulin-1, membrane-bound isoform (Homo sapiens) (Q02297 whole entry, looked up, the tested form may be a part, canonical isoform): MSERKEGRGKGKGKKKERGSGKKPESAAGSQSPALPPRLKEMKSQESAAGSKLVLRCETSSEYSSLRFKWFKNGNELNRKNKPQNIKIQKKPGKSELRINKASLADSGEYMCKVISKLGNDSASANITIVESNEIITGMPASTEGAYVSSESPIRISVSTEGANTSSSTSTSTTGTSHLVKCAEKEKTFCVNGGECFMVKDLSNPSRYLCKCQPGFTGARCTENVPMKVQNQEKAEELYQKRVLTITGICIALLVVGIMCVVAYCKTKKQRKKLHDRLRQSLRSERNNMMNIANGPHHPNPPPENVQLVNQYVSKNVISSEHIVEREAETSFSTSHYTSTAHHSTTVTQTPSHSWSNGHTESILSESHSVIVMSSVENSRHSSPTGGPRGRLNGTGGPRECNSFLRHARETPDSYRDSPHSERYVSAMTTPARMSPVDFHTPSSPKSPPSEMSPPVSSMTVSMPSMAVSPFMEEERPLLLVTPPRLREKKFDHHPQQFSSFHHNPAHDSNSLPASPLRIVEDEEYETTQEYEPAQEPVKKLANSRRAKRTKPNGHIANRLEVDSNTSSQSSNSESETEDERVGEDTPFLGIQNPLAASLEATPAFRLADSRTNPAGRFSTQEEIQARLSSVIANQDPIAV
The subject of assay [7] is Neuregulin-1 EGF-like domain. Briefly: binders of neuregulin-1 EGF-like domain, primary screen, biochemical, small-molecule microarray, 635 nm fluorescence (AID 1081).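 Also: binding of the protein to compounds printed on small-molecule microarray slides.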 To be noted: small-molecule microarray binding, higher = more signal.
Assay [8] can be described thus: FRG1 promoter luciferase signal modulators, primary screen, FRG1 inhibition for FSHD, cell-based, C2C12 myotubes, firefly/Renilla luciferase, luminescence (AID 1084). As to conditions: higher = more signal, called active from +8 up or from −8 down.
Assay [9] can be described thus: binders of probe aFST on microarray, primary screen, stem cell growth factor project, biochemical, small-molecule microarray, fluorescence 635/667 (AID 1086).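 Also: score merges 667 nm fluorescence with signal-to-noise of each printed compound spot.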 As to conditions: higher = more signal.
A short description of assay [10]: binders of probe aHhip on microarray, primary screen, stem cell growth factor project, biochemical, small-molecule microarray, fluorescence 635/667 (AID 1087).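 Also: score merges spot fluorescence at 667nm with spot signal to noise ratio.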 As to conditions: higher = more signal.
Assay [11] relates to PRMT1 (protein arginine N-methyltransferase 1). Briefly: PRMT1 binders on small-molecule microarrays, primary screen, biochemical, small-molecule microarray, 635 nm fluorescence (AID 1088).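 Also: binding of Prmt1 protein to compounds spotted on small-molecule microarray slides.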 To be noted: small-molecule microarray binding, higher = more signal.
Assay [12] is described as follows: yeast growth modulation, basal conditions, primary screen, YJM789 clinical isolate, OD600, 24 h (AID 1089).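 Also: growth of clinical yeast isolate S. cerevisiae YJM 789 seeded 1000 cells per well; test concentration not given here.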 To be noted: S. cerevisiae YJM789 growth, higher = more signal, called active from +8 up or from −8 down.
Assay [13] is described as follows: fission yeast growth modulation, primary screen, strain 972, OD600, 24 h, no modulator (AID 1090).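 Also: basal condition with compound alone and no growth modifier present; test concentration not given here.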 As to conditions: S. pombe 972 growth, higher = more signal, called active from +8 up or from −8 down.
A short description of assay [14]: S. cerevisiae growth modulation with rapamycin, primary screen, strain BY4716, OD600, 96 h (AID 1091). Also: test concentration not given here. To be noted: higher = more signal, called active from +8 up or from −8 down.
Assay [15] deals with Torsin-1A-interacting protein 2 (Homo sapiens) (UniProt Q8NFQ8). Briefly: LULL1 binders on small-molecule microarray, primary screen, cell lysate, human LULL1 lysate, 635/667 nm fluorescence (AID 1092).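 Also: probe is lysate of COS7 cells overexpressing human LULL1; score merges per-feature 667 nm fluorescence with signal-to-noise.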 To be noted: hLULL1 lysate binding, 635 nm fluorescence, higher = more signal.
Sequence of Torsin-1A-interacting protein 2 (Homo sapiens) (Q8NFQ8 whole entry, looked up): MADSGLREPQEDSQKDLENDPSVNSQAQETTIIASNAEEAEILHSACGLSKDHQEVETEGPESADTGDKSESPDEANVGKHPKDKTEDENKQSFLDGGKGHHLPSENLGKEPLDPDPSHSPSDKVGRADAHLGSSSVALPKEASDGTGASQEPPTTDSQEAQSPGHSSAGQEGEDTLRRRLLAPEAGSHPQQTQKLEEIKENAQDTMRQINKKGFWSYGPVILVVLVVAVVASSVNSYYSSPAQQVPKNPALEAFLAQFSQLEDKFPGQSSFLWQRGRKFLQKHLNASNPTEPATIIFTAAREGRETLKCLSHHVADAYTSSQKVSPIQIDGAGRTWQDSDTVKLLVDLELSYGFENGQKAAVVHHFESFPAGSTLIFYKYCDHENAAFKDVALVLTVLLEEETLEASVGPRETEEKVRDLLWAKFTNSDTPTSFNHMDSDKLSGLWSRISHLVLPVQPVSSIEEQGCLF
Assay [16] can be described thus: E. coli growth modulation, two-sided OD650, primary screen, E. coli filamentation project, strain DRC41, 24 h (AID 1093).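 Also: MC1000 strain lacking acrAB efflux and sulA so SOS filamentation is blocked; test concentration not given here.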 To be noted: OD650, 24 h, higher = more signal, called active from +8 up or from −8 down.
The nature of assay [17]: small-molecule microarray binders of probe aLefty2, primary screen, biochemical, biotinylated probe, 635/667 nm fluorescence (AID 1094).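 Also: score merges spot fluorescence near 667 nm with spot signal-to-noise ratio.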 As to conditions: higher = more signal.
Assay [18] concerns Noggin (protein binding on small-molecule microarray). Briefly: Noggin binders on small-molecule microarray, primary screen, biochemical, 635/667 nm fluorescence (AID 1095).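 Also: score merges 667 nm feature fluorescence with signal to noise over triplicate slides.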 As to conditions: 635 nm fluorescence, higher = more signal.
For assay [19], the target named is Neurogenic locus notch homolog protein 3 (Homo sapiens) (UniProt Q9UM47). Nature of the assay: NOTCH3 binders on small-molecule microarray, primary screen, biochemical, 635/667 nm fluorescence (AID 1096). As to conditions: NOTCH3 binding, 635 nm fluorescence, higher = more signal.
A short description of assay [20]: small-molecule microarray binders of probe aEGFR, primary screen, biochemical, biotinylated probe, 635/667 nm fluorescence (AID 1097).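 Also: probe is a biotinylated anti-EGFR antibody binding compounds printed on slides; score combines fluorescence near 667 nm and signal to noise of each spot.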 To be noted: higher = more signal.

For the compound `COC(=O)[C@@H]1CC[C@H](C)[C@@H](c2ccc(Br)cc2)N1C[C@@H](O)CN=[N+]=[N-]`, the composite z-score in assay [1] is -0.463; in assay [2] it was 0.054; in assay [3] it was -0.116; in [4], 0.186; in assay [5], 0.462; in [6], 0.117. The composite z-score in assay [7] is -0.0109; in assay [9] it was -0.139; in [10] it was 0.0881; in [11] it was 0.382; in [15] it was 0.147; in assay [17], -0.0412. The composite z-score is 0.162 in assay [18], 0.0511 in assay [19] and -0.0902 in assay [20]. Also, the z-score was 0.687 (inactive) in [8]; -1.44 (inactive) in assay [12]; -10.1 (active) in assay [13]; -0.243 (inactive) in assay [14]; 0.323 (inactive) in assay [16].
Turning to `COCC#Cc1ccc([C@@H]2N[C@H](C(=O)O)CC[C@H]2C)cc1`, the composite z-score in assay [1] was -0.308; in assay [2], -0.087; in assay [3], -0.12; in assay [4], 0.0921; in [5], 0.314; in assay [6], -0.595. Moreover, the composite z-score in [7] was -0.616; in assay [9], 0.399; in assay [10], 0.132; in [11], 0.13; in [15] it was 0.237; in assay [17], -0.186. Moreover, the composite z-score in assay [18] is 0.165; in assay [19] it was -0.54; in assay [20], -0.0953. Besides, the z-score was -1.34 (inactive) in [8]; -1.63 (inactive) in assay [12]; -1.81 (inactive) in assay [13]; -1.34 (inactive) in [14]; 0.874 (inactive) in assay [16].
As to `CC(C)(C)N1C(=O)[C@H]2[C@H]3[C@H](O)[C@H](O)CC(=NOC[C@@H](O)COCc4ccco4)[C@@H]3CC[C@H]2C1=O`, the composite z-score is 0.812 in assay [1]; 0.152 in assay [2]; -0.0193 in [3]; 0.112 in assay [4]; 0.0503 in assay [5]; -0.0263 in assay [6]. For the same compound, the composite z-score in assay [7] was -0.214; in [9] it was -0.0115; in assay [10], -0.0994; in [11] it was -0.424; in assay [15], -0.238; in assay [17], 0.16. The composite z-score in [18] is 0.0106; in [19], -0.589; in assay [20], -0.141. For the same compound, the z-score was 0.528 (inactive) in [8]; -0.0093 (inactive) in assay [12]; 0.257 (inactive) in [13]; 0.498 (inactive) in [14]; 0.635 (inactive) in [16].
Consider `COc1ccc(COC(=O)NN=C2C[C@@H](O)[C@@H](O)[C@@H]3[C@@H]4C(=O)N(Cc5ccc6c(c5)OCO6)C(=O)[C@@H]4CC[C@H]23)cc1`, for which the composite z-score in [1] was 1.62; in assay [2] it was -0.197; in assay [3] it was -0.0269; in assay [4], -0.0605; in [5] it was -0.546; in assay [6] it was -0.393. For the same compound, the composite z-score is -0.282 in [7]; 0.648 in assay [9]; 0.0373 in assay [10]; 0.041 in assay [11]; 0.259 in [15]; 0.475 in assay [17]. The composite z-score is -0.961 in assay [18], -0.523 in assay [19] and -0.194 in assay [20]. Also, the z-score in assay [8] was 1.02 (inactive); in [12], 1.13 (inactive); in assay [13], 0.713 (inactive); in assay [14], -0.369 (inactive); in assay [16], 0.434 (inactive).
Regarding `CCOC(=O)[C@H](Cc1ccccc1)NC(=O)CCC1CC(OC(=O)NCc2cccc3ccccc23)CC2(CCCC(COC(=O)NCCc3ccccc3OC)O2)O1` (stereo not given in full), the composite z-score in assay [1] is -0.568; in [2], 0.0631; in assay [3] it was -0.0538; in assay [4], 0.586; in assay [5], 0.967; in assay [6] it was 0.341. Besides, the composite z-score in [7] amounted to 1.02; in [9], 0.327; in assay [10] it was 0.0623; in [11], 1.4; in [15] it was 1.95; in assay [17], 0.0108. In addition, the values for the composite z-score in assay [18], in assay [19] and in assay [20] were 0.591, 0.819 and -0.0396, respectively. In addition, the z-score in [8] was 1.37 (inactive); in assay [12] it was 0.105 (inactive); in assay [13] it was 0.503 (inactive); in assay [14], 0.296 (inactive); in assay [16] it was -0.164 (inactive).
